TTR transcr act: increases transthyretin transcription; SH-SY5Y TTR promoter Gaussia luciferase, luminescence; 100% = recombinant luciferase protein wells; activation, % at 16.7 µM; 1.3% of 92,000 active;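 active = activation above the mean of all tested compounds plus 3 SD, cut at about 9.5% in these data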;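 also: cells exposed to compounds for one day before reading; 0% = median of all test compound wells on the plate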
TTR inh HuH7: HuH7 TTR transcription inhibition, counter-screen; 4% of 1,100 active; HuH7 TTR promoter-Gaussia luciferase reporter, luminescence; inhibition, % at 16.7 µM; shares compounds with TTR transcr act;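 active = average inhibition above the solvent-only control wells' mean plus 3 SD, cut at about 15% in these data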;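 also: 0% = cells with DMSO only and 100% = cells with inhibitor control FD; inhibitors lower well luminescence so higher value means more inhibition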
TTR up confirm: human TTR transcription activation, confirmation. shares compounds with TTR transcr act. 1,100 tested, under 10 active. SHSY5Y TTR promoter Gaussia luciferase, luminescence; 100% = purified Lucia enzyme wells, no cells. AID 1117280. activation, % at 16.7 µM;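 active = mean activation above a set limit taken from the earlier primary screen, cut at about 11% in these data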;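 also: 0% = DMSO-treated cells and 100% = recombinant Lucia luciferase without cells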
The depositor's hits bear a star. The full list was thinned out, with hits kept by preference.

Screening COc1cc(OC)cc(C(=O)OCC(=O)Nc2ccc(N3CCCCC3)cc2)c1 returned TTR transcr act 12*, TTR inh HuH7 0 and TTR up confirm 1.
CC(C)C(=O)Nc1cccc(-c2nc3ncccc3o2)c1 was read as TTR transcr act 15*, TTR inh HuH7 9 and TTR up confirm -1.
`Cc1cccc(Cn2cc(COC(=O)N(C)Cc3ccccc3)nn2)c1` gave TTR transcr act -2.
For COC(=O)[C@]12CCCCC=C1N(Cc1ccc(OC)cc1)C(=O)[C@@H]2CC(=O)N1CCOCC1 the results were TTR transcr act 1.
C[C@H]1CN(S(=O)(=O)C(C)(C)C)[C@H](CCO)/C1=C\CCO was read as TTR transcr act 3.
Screening CCC(C)[C@H](NC(=O)Nc1ccccc1F)C(=O)O (some centres not stated) returned TTR transcr act 9.
`CN(Cc1ccc(C(F)(F)F)cc1)C(=O)C1CCC(=O)N(C2CC2)C1` (configuration not stated) gave TTR transcr act 1.
Screening COc1cc(C(=O)N2CCN(C(=O)C3COc4ccccc4O3)CC2)cc(OC)c1OC (configuration not stated) returned TTR transcr act 0.
COc1cc(C(=O)NCCNc2nc3ccc(C)cc3cc2C#N)cc(OC)c1OC was read as TTR transcr act 1.
`COc1ccc(-c2nc(SCC(=O)NC3CCCC3)c(-c3ccc(OC)cc3)[nH]2)cc1` gave TTR transcr act -1.
`CCOC(=O)[C@@]12CCCC=C1N(CCc1ccc(Cl)cc1)C(=O)[C@H]2CC(=O)NCCCCc1ccccc1` gave TTR transcr act -1.
For CC(=O)Nc1ccc(C(F)(F)F)cc1Cl the results were TTR transcr act -1.
COc1ccc(/C(C)=N/NC(=O)Cc2c(C)nc(C)[nH]c2=O)cc1 was read as TTR transcr act 2.
`Fc1ccc(Cn2ccc3ccc(-c4ccc5ccn(Cc6ccc(F)cc6F)c5c4)cc32)c(F)c1` gave TTR transcr act 0.
`O=c1c2ccccc2nnn1COc1ccc(Cl)cc1Br` gave TTR transcr act -1.
For CC(=O)c1cnc2cc(-c3cccc(Br)c3)nn2c1C the results were TTR transcr act 9.7*, TTR inh HuH7 -1 and TTR up confirm 0.
CC(C)(C)c1ccc(C(=O)NCC(=O)OCC(=O)Nc2ccc3c(c2)OCCO3)cc1 was read as TTR transcr act 1.
COC(=O)[C@]12CCCCC=C1N(Cc1ccc(OC)cc1)C(=O)[C@@H]2CC(=O)NCCCCc1ccccc1 was read as TTR transcr act 10.
For COc1ccccc1NC(=O)CCC(=O)O the results were TTR transcr act 15*, TTR inh HuH7 5 and TTR up confirm -1.
c1ccc(Cn2ccc3ccc(-c4ccc5ccn(Cc6ccc(-c7ccccc7)cc6)c5c4)cc32)cc1 was read as TTR transcr act 1.
`O=C1C2C3C=CC(C3)C2C(=O)N1c1nccs1` (configuration not stated) gave TTR transcr act 15*, TTR inh HuH7 -6 and TTR up confirm 0.
CCCCCCCCN1C(=O)[C@@H](CC(=O)N2CCN(C(=O)C3CC3)CC2)C[C@@]2(C(=O)OC)C1=C[C@H](COCc1ccccc1)O[C@@H]2C was read as TTR transcr act -1.
CC(C)(C)CC(=O)Nc1cc2c3c(c1)CC(=O)N3CCC2 was read as TTR transcr act -1.
`Cc1ccc(OCCOc2c(Cl)cc(Cl)cc2Cl)c([N+](=O)[O-])n1` gave TTR transcr act 2.
`Cc1cccc(C)c1Oc1nc(-c2ccccc2)ncc1S(=O)(=O)c1ccccc1` gave TTR transcr act 27*, TTR inh HuH7 -4 and TTR up confirm 0.
For C[C@H](CO)N1C[C@H](C)[C@@H](CN(C)C(=O)c2cc(-c3ccccc3)on2)OCc2cnnn2CCCC1=O the results were TTR transcr act 1.
`O=C(c1nc2nc(-c3ccccc3)cc(C(F)(F)F)n2n1)N1CCCCC1` gave TTR transcr act 11*, TTR inh HuH7 -3 and TTR up confirm 0.
Screening COc1ccc(C2=Nn3c(nnc3-c3ccc(OC)cc3)SC2)cc1 returned TTR transcr act -1.
`O=C(NCc1ccc(Cl)cc1)N1CCN(C(=O)c2ccccc2)CC1` gave TTR transcr act 1.
O=C(Nc1ccc(F)cc1)OCc1cn(Cc2ccccc2F)nn1 was read as TTR transcr act 0.
Screening CCC1CCCCN1C(=O)n1ncc(C(O)(c2ccccc2)c2ccccc2)n1 (configuration not stated) returned TTR transcr act 0.
CC1CCCC(NC(=O)COC(=O)COc2ccc(C#N)cc2)C1C (configuration not stated) was read as TTR transcr act 0.
For O=S1(=O)c2c(cccc2N2CC[C@H](O)C2)OCCCN1C1CC1 the results were TTR transcr act 0.
For C=CCc1ccc(OCCn2cccc2C=O)c(OC)c1 the results were TTR transcr act -4.
For C/C(=N\Nc1nc2ccccc2s1)c1ccc2c(c1)OCO2 the results were TTR transcr act 11*, TTR inh HuH7 11 and TTR up confirm 1.
`CCCCCc1c(-c2ccc(F)cc2F)ncn1CCc1ccccc1OC` gave TTR transcr act -3.
Screening CCN(CC(=O)Nc1c(F)cccc1F)C(=O)c1c(-c2ccccc2Cl)noc1C returned TTR transcr act -1.
`CC1=C(C#N)C(NC(=O)c2ccc(C)cc2)(C(F)(F)F)C(=O)N1` (configuration not stated) gave TTR transcr act 2.
For CCC[C@H]1[C@@H](NC(=O)c2cccc(C)c2)CC[C@@]23CCCN2C(=O)CCC[C@@H]13 the results were TTR transcr act -1.
CSc1ncc2[nH]c(C(O)c3ccccc3)nc2n1 (configuration not stated) was read as TTR transcr act -3.
For COC(=O)[C@]12CCCCC=C1N(Cc1ccc(OC)cc1)C(=O)[C@@H]2CC(=O)NCCc1ccccc1OC the results were TTR transcr act 2.
For C[C@H]1C=C(C(=O)NCc2nc3ccccc3[nH]2)O[C@@H](OCCCCO)C1 the results were TTR transcr act 9.
Screening COc1ccc(-c2noc(CCC(=O)N3CCN(c4ccc(F)cc4)CC3)n2)cc1 returned TTR transcr act 1.
Screening O=C(NCCc1ccccc1)c1cc(S(=O)(=O)N2CCCCC2)c[nH]1 returned TTR transcr act 15*, TTR inh HuH7 -2 and TTR up confirm -1.
`COc1ccc(-c2cnc(NCc3cc4c(cc3[N+](=O)[O-])OCO4)n2C)cc1` gave TTR transcr act 1.
c1ccc(CNc2ncnc3c2cnn3-c2ccccc2)cc1 was read as TTR transcr act 1.
CCOC(=O)c1c(C=O)c(C)n(Cc2ccccc2)c1C was read as TTR transcr act 11*.
Cn1c2ccccc2c(=O)c2c(=O)n(Cc3ccco3)c(-c3ccc(F)cc3)nc21 was read as TTR transcr act 3.
